The text below walks through data of PubChem BioAssay (NCI).

This is part of a sample that, as a whole, favours compounds with a hit. Of some 83,000 tested, about 20% had one in any assay.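 Negative percent growth values reflect cell death: -40 means 40% of the cells present at the start died, and -100 means all died.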 A number with no mark means an inactive call. Activity calls are given as the source filed them. Rule for the calls: active = growth percent below 10; inactive = the rest.

Among the test systems are HCT-15 colon; HT29 colon; SNB-75 CNS; SNB-19 CNS; U251 CNS; PC-3 prostate; SK-MEL-5 melanoma; UACC-62 melanoma; LOX IMVI melanoma; SK-MEL-28 melanoma; SK-MEL-2 melanoma; EKVX NSCLC; SN12C renal; UO-31 renal; TK-10 renal; ACHN renal; CAKI-1 renal; CCRF-CEM leukemia; MOLT-4 leukemia.
Common to all, as to assay: NCI-60 one-dose screen, 48 h (100 = growth as untreated, 0 = no growth, -100 = all killed)
What all share (conditions): 10 µM unless noted

`CCOC(=O)CSc1nc2ccccc2c(=O)n1Cc1ccc(S(N)(=O)=O)cc1`: the growth in the assay with HCT-15 colon was 100%; in the assay with HT29 colon it was 105%; in the assay on SNB-75 CNS it was 85.8%; with SNB-19 CNS, 99.2%; with U251 CNS it was 97.5%; with PC-3 prostate, 91.7%. Moreover, the growth was 100% in the assay with SK-MEL-5 melanoma; 94.4% in the assay on UACC-62 melanoma; 95.9% with LOX IMVI melanoma; 104% in the assay with SK-MEL-28 melanoma; 111% with SK-MEL-2 melanoma; 97.1% in the assay with EKVX NSCLC. The growth was 99.5% in the assay with SN12C renal; 84.3% in the assay with UO-31 renal; 98.7% with TK-10 renal; 102% in the assay on ACHN renal; 91.3% in the assay with CAKI-1 renal; 97.1% with CCRF-CEM leukemia. Further, the growth with MOLT-4 leukemia was 104%.

As to `CCC(CC)NCC(C)(C)O`, the growth in the assay on HCT-15 colon was 101%; in the assay on HT29 colon, 108%; with SNB-75 CNS, 98.1%; with SNB-19 CNS, 94.6%; with U251 CNS, 103%; with PC-3 prostate, 89.9%. Moreover, the growth with SK-MEL-5 melanoma is 110%; in the assay with UACC-62 melanoma, 94.4%; with LOX IMVI melanoma, 101%; in the assay with SK-MEL-28 melanoma, 115%; in the assay on SK-MEL-2 melanoma, 110%; with EKVX NSCLC it was 102%. The growth in the assay on SN12C renal is 97.9%; in the assay on UO-31 renal, 88.2%; in the assay with TK-10 renal, 109%; in the assay on ACHN renal, 102%; in the assay with CAKI-1 renal, 89.5%; with CCRF-CEM leukemia, 100%. Also, the growth in the assay on MOLT-4 leukemia was 103%.

Consider `COc1ccc(NC(N)=NCCCOc2ccc(F)cc2)cc1`, for which the growth with HCT-15 colon was 92.2%; with HT29 colon it was 36.6%; in the assay on SNB-75 CNS it was 81.9%; with SNB-19 CNS, 81.5%; in the assay on U251 CNS it was 85.7%; with PC-3 prostate it was 66.8%. Also, the growth with SK-MEL-5 melanoma was 28%; with UACC-62 melanoma, 87.8%; in the assay with LOX IMVI melanoma, 89.8%; in the assay with SK-MEL-28 melanoma, 88.5%; in the assay on SK-MEL-2 melanoma it was 93.7%; with EKVX NSCLC, 69%. Besides, the growth with SN12C renal is 80.5%; in the assay on UO-31 renal it was 86.7%; with TK-10 renal, 87.3%; with ACHN renal, 89.3%; in the assay on CAKI-1 renal, 94%; with CCRF-CEM leukemia, 82.9%. In addition, the growth in the assay with MOLT-4 leukemia was 61%.

On to `CC(=O)Nc1ccc(-c2ccc3c(c2)NC(=O)/C3=C\c2ccc[nH]2)cc1`, for which the growth is 92.6% with HCT-15 colon; 90.6% in the assay with HT29 colon; 111% in the assay with SNB-75 CNS; 104% in the assay with SNB-19 CNS; 86.6% with U251 CNS; 97.8% with PC-3 prostate. For the same compound, the growth in the assay on SK-MEL-5 melanoma was 100%; with UACC-62 melanoma, 105%; with LOX IMVI melanoma, 84.2%; with SK-MEL-28 melanoma, 116%; with SK-MEL-2 melanoma, 96%; with EKVX NSCLC, 49.5%. Also, the growth was 94.6% with SN12C renal; 38.8% in the assay with UO-31 renal; 70.2% in the assay on TK-10 renal; 69.5% in the assay with ACHN renal; 78.1% with CAKI-1 renal; 94.8% in the assay with CCRF-CEM leukemia. In the assay with MOLT-4 leukemia, the growth is 87.3%.

For `CCN(CC)c1ccc(C(=O)c2ccccc2)cc1`, the growth was 105% with HCT-15 colon; 95% with HT29 colon; 93.5% with SNB-75 CNS; 97.7% in the assay on SNB-19 CNS; 87.2% in the assay on U251 CNS; 97.9% in the assay with PC-3 prostate. Moreover, the growth in the assay on SK-MEL-5 melanoma is 96.9%; in the assay with UACC-62 melanoma, 96%; with LOX IMVI melanoma, 100%; with SK-MEL-28 melanoma, 104%; in the assay with SK-MEL-2 melanoma, 96.3%; in the assay on EKVX NSCLC it was 98.4%. Further, the growth in the assay on SN12C renal was 98.8%; in the assay with UO-31 renal, 82%; with TK-10 renal it was 97.9%; in the assay with ACHN renal it was 98.2%; in the assay with CAKI-1 renal it was 83.1%; with CCRF-CEM leukemia, 104%. Besides, in the assay on MOLT-4 leukemia, the growth was 87.6%.

With `CCOC(=O)[C@@H](C)C[C@H](Cc1ccccc1)NC(=O)c1csc([C@@H](C[C@H](C(C)C)N(C)C(=O)[C@@H](NC(=O)[C@H]2C[C@H](O[Si](C)(C)C(C)(C)C)CCN2C)C(C)C)OC(C)=O)n1`, the growth with HCT-15 colon is -6.05% [9.25 µM] (active); in the assay on HT29 colon it was -71.7% [9.25 µM] (active); in the assay with SNB-75 CNS, 7.94% [9.25 µM] (active); in the assay on SNB-19 CNS, 5.09% [9.25 µM] (active); in the assay with U251 CNS it was -17.3% [9.25 µM] (active); with PC-3 prostate, 6.78% [9.25 µM] (active). Further, the growth in the assay on SK-MEL-5 melanoma is -14.5% [9.25 µM] (active); with UACC-62 melanoma it was 4.13% [9.25 µM] (active); in the assay on LOX IMVI melanoma it was 4.27% [9.25 µM] (active); in the assay with SK-MEL-28 melanoma, 24.2% [9.25 µM]; with SK-MEL-2 melanoma, -21.2% [9.25 µM] (active); in the assay with EKVX NSCLC it was 24.1% [9.25 µM]. The growth in the assay with SN12C renal was 3.13% [9.25 µM] (active); in the assay with UO-31 renal, 8.06% [9.25 µM] (active); in the assay on TK-10 renal it was 12.1% [9.25 µM]; in the assay with ACHN renal it was 5.74% [9.25 µM] (active); in the assay on CAKI-1 renal, 15.9% [9.25 µM]; in the assay with CCRF-CEM leukemia it was 0.176% [9.25 µM] (active). The growth in the assay with MOLT-4 leukemia was 1.33% [9.25 µM] (active).

On to `O=C(Nc1ccc(F)cc1)Nc1ccc(NC(=O)c2cc(Cl)nc3ccccc23)cc1`, for which the growth is 98.7% in the assay with HCT-15 colon; 65.3% with HT29 colon; 67.2% in the assay on SNB-75 CNS; 49.7% in the assay on SNB-19 CNS; 62.8% in the assay with U251 CNS; 59.4% in the assay on PC-3 prostate. Also, the growth with SK-MEL-5 melanoma is 70.1%; in the assay on UACC-62 melanoma it was 72%; with LOX IMVI melanoma, 55%; in the assay on SK-MEL-28 melanoma, 77.7%; in the assay with SK-MEL-2 melanoma it was 90.3%; in the assay with EKVX NSCLC, 89.2%. In addition, the growth with SN12C renal was 73.6%; with UO-31 renal it was 83.1%; with TK-10 renal it was 83.5%; in the assay with ACHN renal, 102%; in the assay on CAKI-1 renal, 78.5%; with CCRF-CEM leukemia it was 41.9%. Also, the growth in the assay with MOLT-4 leukemia was 64.2%.
